hgDAF-12 ag – agonists of H. glycines DAF-12 nuclear receptor | hit rate 1.8% among 370,000 | activation, % at 6.8 µM | AID 687014 | HEK293 GAL4-hgDAF12 UAS-luciferase reporter, agonist luminescence; normalized to butyrate control;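 active = activation above a cutoff set at the mean of all screened compounds plus 3 SD, cut at about 10% in these data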;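 note: 0% = DMSO wells and 100% = sodium butyrate wells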
DAX1 inh-1 – inhibitors of DAX1 repression of SF-1 activated StAR promoter; HEK293T StAR-luciferase reporter, SF-1/DAX-1 repression relief; hit rate 1.1% among 370,000; inhibition, % at 6.8 µM;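 active = inhibition above the mean over all tested compounds plus 3 SD, cut at about 3.6% in these data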;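 note: 0% = DAX-1 cells with DMSO and 100% = cells lacking DAX-1 with DMSO; higher inhibition means more luminescence from relief of DAX-1 repression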
hcDAF-12 act – activators of H. contortus DAF-12 nuclear receptor. AID 652067. hit rate 1.4% among 370,000. activation, % at 6.8 µM. HEK293 hcDAF-12 lit1-tk-luc reporter, luminescence; 0% DMSO, 100% Δ7-dafachronic acid;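 active = activation above the mean of all tested compounds plus 3 SD, cut at about 5.5% in these data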;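 note: 100% = response to 3 µM Δ7-dafachronic acid high control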
DAX1 inh-2 – inhibits human nuclear receptor DAX1. HEK293 Gal4-DAX1 luciferase reporter, luminescence. hit rate 0.99% among 340,000. P51843. inhibition, % at 6.75 µM. AID 504766;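 active = inhibition above the mean over all tested compounds plus 3 SD, cut at about 4.2% in these data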;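 note: 0% = DAX1-transfected cells with DMSO and 100% = empty-vector control cells with DMSO; inhibition shows as a rise in luminescence from relieved DAX1 repression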
ssDAF-12 act – activators of S. stercoralis DAF-12 nuclear receptor; HEK293 ssDAF-12/GRIP1 lit1-tk-luc reporter, luminescence; % of 3 µM dafachronic acid response; activation, % at 6.8 µM; hit rate 1% among 370,000; AID 652126;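 active = activation above the mean over all tested compounds plus 3 SD, cut at about 0.9% in these data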;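 note: 0% = DMSO-only wells and 100% = 3 µM delta7-dafachronic acid wells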
AHR activator – human AHR activation. activation, % at 5 µM. P35869. AHR-responsive luciferase reporter cells, luminescence. hit rate 2.5% among 320,000; in the data active = activation above about 47%;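 note: 0% = vehicle wells and 100% = reference agonist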
Target sequence (P35869 whole entry, looked up): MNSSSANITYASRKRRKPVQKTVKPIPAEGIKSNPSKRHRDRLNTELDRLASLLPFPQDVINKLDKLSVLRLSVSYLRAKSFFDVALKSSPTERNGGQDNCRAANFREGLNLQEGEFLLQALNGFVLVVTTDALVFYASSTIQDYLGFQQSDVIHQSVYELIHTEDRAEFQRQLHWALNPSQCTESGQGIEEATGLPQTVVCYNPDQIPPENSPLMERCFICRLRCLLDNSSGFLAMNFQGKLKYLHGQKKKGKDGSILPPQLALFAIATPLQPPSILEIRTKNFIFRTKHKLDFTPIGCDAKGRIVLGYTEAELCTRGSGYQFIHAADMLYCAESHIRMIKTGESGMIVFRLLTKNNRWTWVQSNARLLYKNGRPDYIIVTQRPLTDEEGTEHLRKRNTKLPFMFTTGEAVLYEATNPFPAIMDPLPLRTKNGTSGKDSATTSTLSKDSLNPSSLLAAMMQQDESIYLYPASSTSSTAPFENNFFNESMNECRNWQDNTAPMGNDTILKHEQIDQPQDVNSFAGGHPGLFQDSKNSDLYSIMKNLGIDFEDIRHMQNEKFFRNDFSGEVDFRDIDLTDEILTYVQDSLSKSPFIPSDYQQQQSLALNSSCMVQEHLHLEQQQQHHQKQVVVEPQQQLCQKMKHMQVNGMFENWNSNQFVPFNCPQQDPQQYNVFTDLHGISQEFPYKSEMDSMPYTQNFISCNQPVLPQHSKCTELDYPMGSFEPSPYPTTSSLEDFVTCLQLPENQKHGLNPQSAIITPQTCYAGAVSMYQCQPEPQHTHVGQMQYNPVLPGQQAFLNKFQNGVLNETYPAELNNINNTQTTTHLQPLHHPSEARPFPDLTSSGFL
The depositor's hits bear a star; . = not tested or not shown. Rows were chosen to be rich in hits. Some 5.7% of all compounds tested hit in one or more screens of this group.

SMILES | hgDAF-12 ag | DAX1 inh-1 | hcDAF-12 act | DAX1 inh-2 | ssDAF-12 act | AHR activator
CC(C)c1ccc(/C=C2\SC(=O)N(CC(=O)NC3CCS(=O)(=O)C3)C2=O)cc1 (stereo not drawn) | 11* | 3 | 2 | 0 | -1 | 2
CC(=NCc1cccnc1)C1=C(O)c2ccccc2C1=O | -2 | 0 | -1 | 0 | -1 | 74*
CC(=O)c1c(C)[nH]c(C(=O)CSc2nnc(-c3ccco3)n2Cc2ccccc2)c1C | -3 | -2 | -2 | -2 | -2 | 69*
COCc1ccc(C(=O)N(C)CC2CCCN(CCc3ccc(OC)cc3)C2)o1 (stereo not drawn) | 10 | 4.5* | 2 | 0 | 0 | 6
O=S1(=O)c2ccc(Br)cc2OC2CCCC[C@@H]2N1Cc1ccccc1 (stereo partly drawn) | 2 | -1 | 0 | . | -1 | .
Cc1cc(C2=CC(=O)C[C@H](c3ccc4c(c3)OCO4)C2)ccc1F | 0 | 1 | -2 | 0 | -1 | 79*
O=C(O)Cn1cc(/C=C/[N+](=O)[O-])c2ccccc21 | 3 | 1 | 4 | -1 | 0.9* | 10
Cc1ccc(NC(=O)c2cc(N3C(=O)C=CC3=O)ccc2Cl)cc1C | 11* | 0 | 1 | -1 | 0 | 5
Cn1cccc1/C=N/NC(=O)c1ccccn1 | 12* | 3.7* | 2 | 1 | 0 | 9
O=C(Nc1nnc(Cc2ccc([N+](=O)[O-])cc2)s1)c1ccc2c(c1)OCO2 | 6 | 0 | 1 | -1 | -2 | 55*
Cc1c(C(=O)Nc2ccc(F)cc2)c2ccccn2c1CCc1ccncc1 | -1 | 0 | 4 | -1 | -1 | 90*
CCc1ccc2nc(N(CCCN(C)C)C(=O)c3ccc(C(=O)c4ccccc4)cc3)sc2c1 | -3 | -1 | -2 | 0 | -1 | -3
CCC(=O)N1CCC(C(=O)NC2CCCc3ccccc32)CC1 (stereo not drawn) | 0 | -1 | -2 | . | -1 | .
COc1cc(OC)c(C(=O)O/N=C(\N)c2ccccn2)cc1OC | 2 | 0 | -2 | 1 | -1 | 3
Cc1ccc(NC(=O)c2snc3ccc(Cl)cc23)cc1C | 10 | 2 | 6.0* | 2 | 0 | 21
Cc1ccc(-n2nnnc2SCC(=O)NCC2(N3CCCCC3)CCCCC2)c(C)c1 | -1 | 3.6* | -1 | 0 | -1 | 0
CC(C)c1ccc(/C=C/C(=O)NCCCc2ccccc2)cc1 | 1 | 1 | -2 | 0 | -1 | 14
Cc1ccc(S(=O)(=O)N2CCC(C(=O)N3CCCC3C(=O)N[C@@H](CC(C)C)C(=O)NCC(N)=O)CC2)cc1 (stereo partly drawn) | 5 | -1 | 2 | 0 | 0 | 1
COc1cc2c(cc1NC(=O)c1ccco1)CCCC2 | 7 | 1 | 5.7* | 2 | 0 | 9
COC(=O)[C@]12C[C@H](CC(=O)NCCc3ccccc3OC)C(=O)N(Cc3ccc4c(c3)OCO4)C1=C[C@H](C(C)(C)C)O[C@@H]2C | -1 | -2 | -1 | . | 0 | .
Cc1cc(C)n2nc(SC(C)C(=O)Nc3ccccc3F)nc2n1 (stereo not drawn) | 0 | -2 | -2 | 1 | -1 | -2
Cc1ccsc1CN(C)CC(=O)Nc1ccccc1C(=O)NC1CC1 | -3 | 1 | 0 | 3 | -1 | 2
CCN1CCN(CC(=O)c2c[nH]c3ccccc23)CC1 | -2 | 1 | 5.6* | 0 | 1 | 26
O=C(NCCc1ccccc1)OCc1cn(-c2ccc(F)c(F)c2)nn1 | 2 | 0 | 1 | . | -1 | .
CCCNC(=O)/C=C/c1ccc(C(C)C)cc1 | 7 | 1 | 0 | 5.0* | -1 | 20
SMILES | hgDAF-12 ag | DAX1 inh-1 | hcDAF-12 act | DAX1 inh-2 | ssDAF-12 act | AHR activator
CCOC(=O)c1c(C)n(C)c2ccc(OC)c([N+](=O)[O-])c12 | 2 | 0 | -4 | 0 | -2 | 55*
CCCC(C(=O)NC1CCCC1)N(Cc1ccc(OC)cc1)C(=O)c1snc(C(N)=O)c1N (stereo not drawn) | -1 | 0 | -2 | 0 | -1 | 0
CC(=O)c1c(C)[nH]c(C(=O)CN2C(=O)NC3(CCCCC3)C2=O)c1C | 0 | 4.1* | -2 | 0 | -1 | .
O=C(NCC1CC1)c1ccc2c3n(nc2c1)-c1ccc(Cl)cc1CO3 | 12* | 1 | 2 | 0 | -1 | -12
COC(=O)C(Cc1ccccc1)NC(=O)c1ccc(NS(=O)(=O)c2ccc3[nH]c(=O)[nH]c3c2)cc1 (stereo not drawn) | -1 | 1 | -1 | 0 | -1 | 1
CC(C)N(C)S(=O)(=O)c1ccc(NC(=O)CSC(=S)N2CCCC2)cc1 | 1 | 0 | -1 | 1 | 0 | 2
CCOC(=O)/C(C#N)=C/c1cn(CCOc2ccccc2)c2ccccc12 | 1 | 0 | -1 | 0 | 6.7* | 0
Cc1cccc(OCC(=O)NCC(=O)N/N=C/c2cc(Br)cc(Br)c2O)c1 | 1 | 0 | -1 | 0 | 0 | 12
CC(NC(=O)c1ccccc1)C(=O)NC1CCCc2ccccc21 (stereo not drawn) | 1 | 1 | 2 | 1 | 0 | .
C[C@@H]1ON(C)[C@H]2C[C@H]3c4[nH]c5c(-c6ccc7c(c6)OCO7)cccc5c4CCN3C(=O)[C@@H]12 | 1 | 1 | -1 | . | -1 | .
COc1ccc(C(=O)NCC(=O)OCC(=O)NCCC2=CCCCC2)cc1 | 0 | 0 | 0 | 0 | -1 | 0
O=C(Nc1ccc2ccccc2c1)C(c1ccccc1F)n1c(=O)c(-c2cc3ccccc3[nH]2)nc2ccccc21 (stereo not drawn) | 6 | 0 | 5 | . | 1 | .
Cc1ccc2cccnc2c1NC(=S)NC(=O)c1ccccc1 | -2 | 0 | 2 | 0 | 0 | 69*
CCOc1ccc(CCNC(=O)COC(=O)COc2ccccc2C)cc1OCC | -3 | 1 | 0 | 0 | -1 | 1
CC(C)(C)N=C1NN=C(c2ccc(Cl)cc2)CS1 | 0 | 0 | 1 | 4 | -1 | 7
COc1cccc2c1OC1(CCN(C(C)C)CC1)N1N=C(c3cccnc3)CC21 (stereo not drawn) | 8 | 0 | 1 | 6.8* | -1 | 4
CCOc1ccc(NC(=O)c2cc(-c3ccc(Cl)cc3)nc3ccccc23)cc1 | 0 | -1 | 0 | . | -1 | .
O=C(COC(=O)c1ccc(Cl)cc1)NCC1CCCCC1 | 4 | 1 | -1 | 0 | -1 | 0
O=C(Cn1c(O)c(/C=C2\C=Nc3ccccc32)sc1=O)Nc1ccc2c(c1)OCO2 | 3 | 0 | 2 | 0 | -1 | 6
Cc1cc(Cn2nc(-c3ccccc3)cc2C(=O)NCc2cccc(Br)c2)on1 | -2 | -1 | -1 | 0 | -2 | 4
Cc1cc2n(n1)C(c1ccc(N(C)C)cc1)Nc1ccccc1-2 (stereo not drawn) | 9 | 1 | 2 | 0 | 0 | 82*
Cc1ccc(N2CCN(c3ccc(NCc4nc5ccccc5n4C)cc3)CC2)cc1 | 1 | 0 | 3 | 0 | 0 | 66*
COc1ccccc1NC(=O)NCCc1ccccc1 | 0 | 0 | -1 | 1 | -1 | .
COC(=O)c1[nH]c2ccc(C)cc2c1NC(=O)C1=COCCO1 | 0 | 0 | 1 | 0 | -1 | 68*
O=C(Nc1cc(F)cc(F)c1)c1ccc(NCCc2ccccc2)c([N+](=O)[O-])c1 | 1 | 0 | 3 | -1 | -1 | 57*
